Measurements: PubChem BioAssay (NCI)
About 79,000 compounds went through this panel and 15% of them were active in at least one assay; those are over-represented in the sample as a whole. Values without a mark were called inactive. Activity calls are given as the source filed them. Rule as the data show it: active = growth inhibition above about 70%; inactive = the rest.

Tests used:
[1] = NCI Yeast Anticancer Drug Screen. Data for the rad50 strain (AID 155);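 also: 0% = growth of vehicle-only cultures of the same strain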; conditions: S. cerevisiae rad50 strain growth inhibition; at 50.0 µM; hits give high values
Summary of the method: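 DNA repair mutant yeast, compound exposure, growth read-out; inhibition is taken relative to vehicle.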

[2] = NCI Yeast Anticancer Drug Screen. Data for the sgs1 mgt1 strain (AID 161);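 also: 0% = growth of cultures given vehicle only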; conditions: S. cerevisiae sgs1 mgt1 strain, at 50.0 µM, hits give high values
Summary of the method: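 Percent growth inhibition was derived by comparing compound-exposed mutant yeast with vehicle-exposed cultures. The strain carries alterations in DNA damage repair.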

[3] = NCI Yeast Anticancer Drug Screen. Data for the cln2 rad14 strain (AID 165);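 also: 0% = growth equal to vehicle treated cultures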; conditions: S. cerevisiae cln2 rad14 strain, at 50.0 µM, hits give high values
Summary of the method: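 Growth inhibition, relative to vehicle-treated controls, is the read-out. The test organism is a yeast strain with defined genetic alterations, cln2 rad14.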

[4] = NCI Yeast Anticancer Drug Screen. Data for the bub3 strain (AID 167); conditions: S. cerevisiae bub3 mutant strain, at 50.0 µM, hits give high values
Summary of the method: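 In this screen, a yeast mutant lacking normal mitotic checkpoint function is challenged with compound. Relative growth versus vehicle gives the inhibition value.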

[5] = NCI Yeast Anticancer Drug Screen. Data for the mlh1 rad18 strain (AID 175); conditions: S. cerevisiae mlh1 rad18 strain growth inhibition; at 50.0 µM; hits give high values
Summary of the method: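 Cells of a genetically altered yeast strain, deficient in DNA damage repair, were treated with compound. Their growth was then compared with that of vehicle-treated cultures to give inhibition.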

[6] = NCI Yeast Anticancer Drug Screen. Data for the mec2-1 strain (AID 157); conditions: S. cerevisiae mec2-1 strain, at 50.0 µM, hits give high values
Summary of the method: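 Growth inhibition is read against vehicle-treated controls after compound exposure of the mec2-1 yeast strain, which is defective in DNA damage repair or cell cycle control.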

In the case of CCOc1ccccc1/C=C/C(=O)O, the growth inhibition [1] is reported as 4.6%, the growth inhibition [2] is reported as -11.8% and the growth inhibition [3] is reported as -19%. It also gave a growth inhibition [4] of -22.1% and a growth inhibition [5] of -21.4%.
CC1(C)OC2CC3COC(=O)C3CC2O1 (centres undefined) showed a growth inhibition [1] of 9.35%, a growth inhibition [2] of -8.45% and a growth inhibition [3] of 1.6%. It also gave a growth inhibition [4] of 30.2% and a growth inhibition [5] of 17.9%.
Work on CCOC(=O)NNC(N)=O yielded a growth inhibition [1] of -2.8%, a growth inhibition [2] of -18% and a growth inhibition [3] of -22.1%. It also gave a growth inhibition [4] of 1.8% and a growth inhibition [5] of -10.5%.
For Clc1ccccc1C(N1CCCCC1)N1CCCCC1, the growth inhibition [1] was 27.9%, the growth inhibition [2] was 19.4% and the growth inhibition [3] was 13.5%. For the same compound, the growth inhibition [4] was 28% and the growth inhibition [5] was 28.1%.
In the case of CCCCCCCCCCCC(=O)NC(=S)Nc1ccc(N(C)C(C)=O)cc1, the growth inhibition [1] is reported as 90.5% (active), the growth inhibition [2] is reported as 92.5% (active) and the growth inhibition [3] is reported as 87.6% (active). For the same compound, the growth inhibition [4] was 90% (active) and the growth inhibition [5] was 91.9% (active).
For CC(NC(=O)CNP(=O)(c1ccccc1)c1ccccc1)C(=O)NC(Cc1ccccc1)C(=O)OCc1ccccc1 (centres undefined), the growth inhibition [1] was 9.8%, the growth inhibition [2] was 20.1% and the growth inhibition [3] was -4.5%. For the same compound, the growth inhibition [4] was -9.55% and the growth inhibition [5] was 30.1%.
In the case of O=Cc1cc(C(=O)c2ccccn2)c2cc(Cl)cc(Cl)c2n1, the growth inhibition [1] is reported as 8.05%, the growth inhibition [2] is reported as 5.8% and the growth inhibition [3] is reported as -13.8%. The growth inhibition [4] was -4.3% and the growth inhibition [5] was 11.6%.
For O=C(N/N=C/c1ccc(Cl)cc1Cl)c1cccc2ccccc12, the growth inhibition [1] was 8.2%, the growth inhibition [2] was -15% and the growth inhibition [3] was -5.6%. It also gave a growth inhibition [4] of 11.6% and a growth inhibition [5] of 3.1%.
For Cc1nn(C(=O)c2ccccc2O)c2c1C(c1ccccc1)SC(N)=N2 (centres undefined), the growth inhibition [1] was 16.6%, the growth inhibition [2] was 25.2% and the growth inhibition [3] was -5.25%. For the same compound, the growth inhibition [4] was 30.9% and the growth inhibition [5] was 9.3%.
For Clc1ccc(CCn2cncn2)cc1, the growth inhibition [1] was -15.6%, the growth inhibition [2] was -44.9% and the growth inhibition [3] was -11.7%. It also gave a growth inhibition [4] of -22.6% and a growth inhibition [5] of -18.8%.
With Cn1c(=O)c2ccccc2c2cc([N+](=O)[O-])ccc21 the growth inhibition [1] was -11.8%, the growth inhibition [2] was -18.5% and the growth inhibition [3] was 1.1%. For the same compound, the growth inhibition [4] was 12.7% and the growth inhibition [5] was -4.2%.
With Cc1ccc(Cl)cc1N the growth inhibition [1] was 11.8%, the growth inhibition [2] was 8.25% and the growth inhibition [3] was -27%. For the same compound, the growth inhibition [4] was 0.85% and the growth inhibition [5] was 18.8%.
With O=C(OCC1OC(OC(=O)c2ccccc2)C(F)C1OC(=O)c1ccccc1)c1ccccc1 (centres undefined) the growth inhibition [1] was -2.65%, the growth inhibition [2] was 7.15% and the growth inhibition [3] was -20.1%. It also gave a growth inhibition [4] of -8.25% and a growth inhibition [5] of 7.9%.
Compound Cc1cc(=O)n(Cc2ccccc2)n1-c1ccccc1 has a growth inhibition [1] of -11%, a growth inhibition [2] of -0.4% and a growth inhibition [3] of 9.4%. The growth inhibition [4] was 1.2% and the growth inhibition [5] was -17%.
Work on c1ccc2c(c1)cnc1c3ccccc3ccc21 yielded a growth inhibition [1] of 10.1%, a growth inhibition [2] of -8.6% and a growth inhibition [3] of -21.9%. For the same compound, the growth inhibition [4] was 6.85% and the growth inhibition [5] was -0.5%.
Work on CCCCN(CC)C(=O)C(=O)Cc1nc2ccc(C(=O)c3ccccc3)cc2[nH]c1=O yielded a growth inhibition [1] of 17.3%, a growth inhibition [2] of -4.2% and a growth inhibition [3] of 17%. It also gave a growth inhibition [4] of 4.2% and a growth inhibition [5] of 2.4%.
In the case of COc1ccccc1NC(=S)N/N=C(/c1ccccc1)c1ccccn1, the growth inhibition [1] is reported as -50.9%, the growth inhibition [2] is reported as 17.4% and the growth inhibition [3] is reported as 15.1%. The growth inhibition [4] was 20.2% and the growth inhibition [5] was 10.6%.
In the case of COc1c(O)c2c(=O)cc3c4c5c(cc(=O)c6c(O)c(OC)c(CC(C)O)c(c(c1CC(C)O)c24)c65)OCO3 (centres undefined), the growth inhibition [1] is reported as 74.5% (active), the growth inhibition [2] is reported as 76.3% (active) and the growth inhibition [3] is reported as 37.5%. The growth inhibition [4] was 5.55% and the growth inhibition [5] was 70.5% (active).
Cc1nc(C(=O)O)c(C(=O)O)[nH]1 showed a growth inhibition [1] of -4.4%, a growth inhibition [2] of -10.9% and a growth inhibition [3] of -1.7%. It also gave a growth inhibition [4] of -7.75% and a growth inhibition [5] of 1.2%.
In the case of NC(Cc1cccc([N+](=O)[O-])c1)C(=O)O (centres undefined), the growth inhibition [1] is reported as -57.8%, the growth inhibition [2] is reported as -35.2% and the growth inhibition [3] is reported as -48.3%. For the same compound, the growth inhibition [4] was 13.3% and the growth inhibition [5] was -3.8%.
For N#CC(C(=O)C(N)=O)c1ccccc1Cl (centres undefined), the growth inhibition [1] was -13.5%, the growth inhibition [2] was -6.8% and the growth inhibition [3] was -0.7%. For the same compound, the growth inhibition [4] was -12.2% and the growth inhibition [5] was -17.3%.
Compound CCCCC(CC)CC#N (centres undefined) has a growth inhibition [1] of 6.15%, a growth inhibition [2] of 21.1% and a growth inhibition [3] of 6.05%. It also gave a growth inhibition [4] of -4.35% and a growth inhibition [5] of 10.7%.
O=C(c1cccc(Cl)c1)c1cccc(Cl)c1 showed a growth inhibition [1] of 1.2%, a growth inhibition [2] of -0.9% and a growth inhibition [3] of 2.35%. The growth inhibition [4] was 5.15% and the growth inhibition [5] was -3.25%.
Compound Cc1ccc(C(c2ccccc2)C(CC(=O)O)CC(=O)O)cc1 (centres undefined) has a growth inhibition [1] of 1.2%, a growth inhibition [2] of 15% and a growth inhibition [3] of 6.45%. It also gave a growth inhibition [4] of 5.2% and a growth inhibition [5] of 15.9%.
NC(=O)C1CCCNC1 (centres undefined) showed a growth inhibition [1] of -6.6%, a growth inhibition [2] of -10.4% and a growth inhibition [3] of -13.6%. The growth inhibition [4] was 15.6% and the growth inhibition [5] was 6.85%.
CCC[N+]1([O-])CCOCC1 showed a growth inhibition [6] of -1.8%, a growth inhibition [3] of 26.4% and a growth inhibition [4] of 14.3%. For the same compound, the growth inhibition [5] was -18.1%.
